Potency data for 18 molecules are collected here from PubChem BioAssay (Tox21).

Assay [1] can be described thus: qHTS assay for small molecules that induce genotoxicity in human embryonic kidney cells expressing luciferase-tagged ATAD5 (AID 651632). Note: nearly all actives have a fitted effect of over 15% in size. Note: potency is the fitted concentration of half-maximal effect. The essentials: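 Quantitative HTS in HEK293T expressing luciferase-tagged ATAD5, whose levels rise upon DNA damage. Exposure ran 16 hr at 37C and 5% CO2, with luminescence read 30 min after Amplite addition at room temperature.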

Assay [2] can be described thus: qHTS assay for small molecule agonists of the p53 signaling pathway - cell viability (AID 651633; calls by dose curve; note: nearly all actives have a fitted effect of over 30% in size; note: potency is the fitted concentration of half-maximal effect). The essentials:
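p53RE-bla cells were treated with compound for 16 hours at 37 C. Cytotoxicity was then measured as CellTiter-Glo luminescence after 30 min at room temperature.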

Assay [3] can be described thus: qHTS assay for small molecules that induce genotoxicity in human embryonic kidney cells expressing luciferase-tagged ATAD5 - cell viability (AID 651634; calls by dose curve; note: nearly all actives have a fitted effect of over 25% in size; note: potency is the fitted concentration of half-maximal effect). In outline: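 After 15.5 hr incubation with compound at 37C, 5% CO2, HEK293T ATAD5-luciferase cells received CellTiter-Fluor reagent; fluorescence intensity was quantified following 30 min at 37C.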
A short description of assay [4]: qHTS assay for small molecule disruptors of the mitochondrial membrane potential - cell viability (AID 720634; calls by dose curve; note: nearly all actives have a fitted effect of over 20% in size; note: potency is the fitted concentration of half-maximal effect). In outline: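 ATP-based luminescent viability readout (CellTiter-Glo, 30 min, room temperature) in HepG2 cells multiplexed with the m-MPI membrane potential dye; compound exposure lasted 1 hr at 37 C.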
A short description of assay [5]: qHTS assay to test for compound auto fluorescence at 590 nm (red) in HepG2 cells (AID 720674). In outline:
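Fluorescence at 590 nm emission following 540 nm excitation was recorded from HepG2 wells one hour after compound transfer, with DMSO-only wells as vehicle and Rose Bengal sodium equivalency as the scale.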

Assay [6] in a line: qHTS assay to test for compound auto fluorescence at 535 nm (green) in HepG2 cells (AID 720675).
Assay [7] can be described thus: qHTS assay to test for compound auto fluorescence at 460 nm (blue) in HEK293 cells (AID 720678). In outline:
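After cell attachment (4-5 hr, 37C), compounds were pinned onto HEK293 monolayers in 10% dialyzed FBS medium. The blue channel (405/460 nm) was read following overnight culture. Equivalency was calculated against triamterene.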

Assay [8] in a line: qHTS assay to test for compound auto fluorescence at 590 nm (red) in HEK293 cells (AID 720679). The essentials:
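Plates of HEK293 cells (10% dialyzed FBS) are treated with 23 nL compound or DMSO vehicle after a 4-5 hr attachment period, incubated overnight at 37C, and read for red fluorescence at 540/590nm.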

Records with an inconclusive call do not appear. Activity calls are given as the source filed them. Unless noted, calls come from the whole dose curve; as a rule, active = well fitted curve in the direction sought with a large enough effect in the repeat runs; inconclusive = weak or mixed curves; inactive = no such curve, though single readings can be large; an effect the other way counts as inactive or inconclusive.

As to `O=C(O)CC/C=C\CC[C@@H]1[C@@H](N2CCCCC2)[C@@H](O)C[C@@H]1OCc1ccc(-c2ccccc2)cc1`, the Potency result in assay [1], in assay [2], in assay [3], in assay [4], in assay [5] and in assay [6] was “inactive” throughout. Moreover, the Potency entry in assay [7] and in assay [8] was “inactive” in each case.
As for `CC(C)N1CCN(c2ccc(OC[C@H]3CO[C@](Cn4cncn4)(c4ccc(Cl)cc4Cl)O3)cc2)CC1`, the Potency entry in assay [1], in assay [3], in assay [4], in assay [5], in assay [6] and in assay [7] was “inactive” each time. Also, the Potency result in assay [8] is “inactive”. Besides, in assay [2], the Potency was 11.4 µM (active).
Turning to `CC#CCC(C)[C@H](O)/C=C/[C@@H]1[C@H]2c3cccc(CCCC(=O)O)c3O[C@H]2C[C@H]1O` (some centres undefined), the Potency entry in assay [1], in assay [2], in assay [3], in assay [4], in assay [5] and in assay [6] was “inactive” in each case. Moreover, the Potency result in assay [7] and in assay [8] was “inactive” in each case.
For the molecule `NS(=O)(=O)c1cc2c(cc1Cl)NC(Cc1ccccc1)NS2(=O)=O` (centres undefined), the Potency entry in assay [1], in assay [2], in assay [3], in assay [4], in assay [5] and in assay [6] was “inactive” throughout. Further, the Potency result in assay [7] and in assay [8] was “inactive” throughout.
Take `c1ccc2c(c1)Sc1ccccc1N2CCN1CCCC1`: the Potency result in assay [1], in assay [2], in assay [3], in assay [4], in assay [5] and in assay [6] was “inactive” each time. Further, the Potency entry in assay [7] and in assay [8] was “inactive” in each case.
As for `CC(=O)O[C@H]1CC[C@@]2(C)C(=CC[C@@H]3[C@@H]2CC[C@]2(C)C(c4cccnc4)=CC[C@@H]32)C1`, the Potency entry in assay [1], in assay [2], in assay [3], in assay [4], in assay [5] and in assay [6] was “inactive” in each case. Further, the Potency result in assay [7] and in assay [8] was “inactive” in each case.
Turning to `CCN1C(=O)NC(c2ccccc2)C1=O` (centres undefined), the Potency entry in assay [1], in assay [2], in assay [3], in assay [4], in assay [5] and in assay [6] was “inactive” each time. In addition, the Potency entry in assay [7] and in assay [8] was “inactive” each time.
Regarding `C[C@H](N)C(=O)N[C@@H](C)P(=O)(O)O`, the Potency result in assay [1], in assay [2], in assay [3], in assay [4], in assay [5] and in assay [6] was “inactive” throughout. For the same molecule, the Potency result in assay [7] and in assay [8] was “inactive” in each case.
Turning to `O=C(Nc1ccc(/C=C/c2ccc(NC(=O)c3cc(S(=O)(=O)O)c4cccnc4c3O)cc2S(=O)(=O)O)c(S(=O)(=O)O)c1)c1cc(S(=O)(=O)O)c2cccnc2c1O`, the Potency entry in assay [1], in assay [2], in assay [3], in assay [4], in assay [5] and in assay [6] was “inactive” each time. The Potency entry in assay [7] and in assay [8] was “inactive” in each case.
For `C=C(NC(=O)C(=C)NC(=O)c1csc(C2=N[C@@H]3c4csc(n4)[C@H]4NC(=O)c5csc(n5)[C@H]([C@](C)(O)[C@@H](C)O)NC(=O)[C@H]5CSC(=N5)C(=CC)NC(=O)C([C@@H](C)O)NC(=O)c5csc(n5)[C@]3(CC2)NC(=O)[C@H](C)NC(=O)C(=C)NC(=O)[C@H](C)NC(=O)C([C@@H](C)CC)NC2C=Cc3c([C@H](C)O)cc(nc3C2O)C(=O)O[C@@H]4C)n1)C(N)=O` (some centres undefined), the Potency in assay [1] was 11.4 µM (active). Moreover, the Potency entry in assay [2], in assay [3], in assay [4], in assay [5], in assay [6] and in assay [7] was “inactive” throughout. For the same molecule, in assay [8], the Potency result is “inactive”.
`CC[C@@H]1/C=C(\C)C[C@H](C)C[C@H](OC)[C@H]2O[C@@](O)(C(=O)C(=O)N3CCCC[C@H]3C(=O)O[C@H](/C(C)=C/[C@@H]3CC[C@@H](Cl)[C@H](OC)C3)[C@H](C)[C@@H](O)CC1=O)[C@H](C)C[C@@H]2OC`: the Potency result in assay [1], in assay [2], in assay [3], in assay [4], in assay [5] and in assay [6] was “inactive” throughout. In addition, the Potency entry in assay [7] and in assay [8] was “inactive” each time.
Consider `CN1CCc2c(c3ccccc3n2Cc2ccccc2)C1`, for which the Potency entry in assay [1], in assay [2], in assay [3], in assay [4], in assay [5] and in assay [6] was “inactive” in each case. Besides, the Potency result in assay [7] and in assay [8] was “inactive” throughout.
Take `COc1ccc2c(c1)N(C[C@H](C)CN(C)C)c1ccccc1S2`: the Potency result in assay [1], in assay [2], in assay [3], in assay [4], in assay [5] and in assay [6] was “inactive” throughout. The Potency entry in assay [7] and in assay [8] was “inactive” in each case.
For the molecule `C[C@@H]1C[C@H]2C3C[C@H](F)C4=CC(=O)C=CC4(C)[C@@]3(F)[C@@H](O)CC2(C)[C@@]1(O)C(=O)COC(=O)C(C)(C)C` (some centres undefined), the Potency result in assay [1], in assay [2], in assay [3], in assay [4], in assay [5] and in assay [6] was “inactive” each time. For the same molecule, the Potency result in assay [7] and in assay [8] was “inactive” throughout.
Regarding `CCOC(=O)Oc1c(OC)cc(C(=O)O[C@@H]2C[C@@H]3CN4CCc5c([nH]c6cc(OC)ccc56)[C@H]4C[C@@H]3[C@H](C(=O)OC)[C@H]2OC)cc1OC`, the Potency result in assay [1], in assay [2], in assay [3], in assay [5], in assay [6] and in assay [7] was “inactive” throughout. For the same molecule, in assay [8], the Potency entry was “inactive”. In addition, the Potency in assay [4] is 10.1 µM (active).
Take `CN1CCC(OC(=O)C(Oc2ccc(Cl)cc2)Oc2ccc(Cl)cc2)CC1`: the Potency result in assay [1], in assay [2], in assay [3], in assay [4], in assay [5] and in assay [6] was “inactive” in each case. Also, the Potency result in assay [7] and in assay [8] was “inactive” in each case.
Take `COc1ccc2c(c1)OC(C)(C)C(c1ccccc1)C2c1ccc(OCCN2CCCC2)cc1` (centres undefined): the Potency entry in assay [1], in assay [4], in assay [5], in assay [6], in assay [7] and in assay [8] was “inactive” throughout. Further, the Potency in assay [2] is 29.8 µM (active); in assay [3], 26.6 µM (active).
Regarding `Cc1cc(C)c(NC(=O)C[C@H](CC(=O)O)c2cccc3ccccc23)c(C(=O)N2CCC3(CCCC3)CC2)c1`, the Potency result in assay [1], in assay [2], in assay [3], in assay [4], in assay [5] and in assay [6] was “inactive” each time. In addition, the Potency entry in assay [7] and in assay [8] was “inactive” each time.
